HepG2 tox = HepG2 cytotoxicity, counter-screen for TGF-b inhibitors | 0.76% of 410,000 active | Potency, µM (doses to about 46.1 µM), without a hit: at the highest dose activity change, negative = cytotoxicity, most hits filed as cytotoxic | HepG2 CAGA-GFP viability, ATP luminescence, 18 h | AID 588856
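CellTiter-Glo luminescence gave cytotoxicity after 18 hours at 37 degrees C. The cells were HepG2 CAGA-GFP in 1% FBS DMEM, stimulated with 500 pg/mL TGF-beta after compound addition. %Activity was normalised to no-cell wells (complete cell-killing) and DMSO (no toxicity), and curves were fitted and classified.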
GLP1R inv ag = GLP-1 receptor (human) inverse agonism; P43220; HEK293 GLP-1R CRE-luciferase, luminescence, 24 h; GLP-1R form is constitutively active; Potency, µM (top dose mostly 38.3 µM), for the others: at the top dose activity change, negative = inhibition, hits mostly inhibitors; 1.6% of 410,000 active; further: on the % scale 0 is the no-effect control and ±100 the full control effect; nearly all actives have a fitted effect of over 55% in size
Target sequence (P43220 whole entry, looked up): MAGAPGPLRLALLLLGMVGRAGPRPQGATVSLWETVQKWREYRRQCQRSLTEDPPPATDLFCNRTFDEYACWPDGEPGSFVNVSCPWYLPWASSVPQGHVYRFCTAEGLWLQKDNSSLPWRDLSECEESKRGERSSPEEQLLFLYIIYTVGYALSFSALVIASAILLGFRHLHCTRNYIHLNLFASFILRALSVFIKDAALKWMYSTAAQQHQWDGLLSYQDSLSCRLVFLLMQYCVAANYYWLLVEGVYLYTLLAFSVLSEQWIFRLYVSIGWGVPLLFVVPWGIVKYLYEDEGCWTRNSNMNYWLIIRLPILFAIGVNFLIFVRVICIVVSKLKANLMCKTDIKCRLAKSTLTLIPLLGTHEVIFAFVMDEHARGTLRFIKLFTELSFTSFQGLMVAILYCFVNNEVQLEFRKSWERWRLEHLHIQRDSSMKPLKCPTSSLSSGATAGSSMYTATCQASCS
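Readout was luciferase luminescence, measured 12 min after detection reagent at room temperature. Beforehand, GLP-1R reporter HEK293 cells had sat 12 h, then received compounds for 24 hr at 37 deg C.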
ATXN2 expr inh = inhibitors of ATXN2 expression. HEK-293 ATXN2-luciferase reporter, luminescence, 24 h. Potency, µM (highest dose often 57 µM), inactives show at the highest dose activity change, negative = inhibition, usual class: inhibitors. 0.72% of 360,000 active. AID 1745845; further: on the % scale 0 is the no-effect control and ±100 the full control effect; nearly all actives have a fitted effect of over 55% in size
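ATXN2-luciferase reporter cells (luciferase flanked by upstream and downstream ATXN2 gene portions) were treated 24 h at 37 °C with compounds at up to 57 uM. SteadyGlo luminescence gave expression; GF-AFC fluorescence gave viability.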
GLP-1R agonist = activates the human GLP-1 receptor; Potency, µM (highest dose often 45.6 µM), inactives show top-dose activation, usual class: activators; 0.007% of 380,000 active; HEK293 GLP-1R CRE-luciferase, luminescence, 4-6 h; cells express a hypersensitive GLP-1R form; further: % of control where 0% means no effect
TGFb SMAD3 inh = TGF-b pathway inhibition; 1.2% of 410,000 active; Potency, µM (top dose mostly 46.1 µM), inactives show at the top dose activity, negative = inhibition, most hits filed as inhibitors; HepG2 CAGA-GFP TGF-b/SMAD3 reporter, GFP fluorescence, 18 h; TGF-beta stimulated, 500 pg/mL final; further: on the % scale 0 is the no-effect control and ±100 the full control effect; nearly all actives have a fitted effect of over 65% in size
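GFP signal (ex488/em500-530) from TGF-beta-stimulated HEPG2 CAGA-GFP cells, 500 pg/mL final, 18 h at 37 degrees C in DMEM plus 1% FBS, normalized to unstimulated and DMSO-stimulated controls.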
ATXN viability = cell viability loss in ATXN counter-screen | S2 cells (HEK-293 line with an ATXN2-luciferase reporter) viability, CellTiter-Fluor protease fluorescence, 24 h | Potency, µM (series often up to 56.7 µM), actives largely listed as cytotoxic | 0.49% of 400,000 active; further: nearly all actives have a fitted effect of over 40% in size
Starred values were filed as active, the others as inactive; i = inactive; u = inconclusive; x = not tested or not shown; ! = a repeat was not active. Shown are actives, neighbours in structure and some others; about 3.7% of the full set was active somewhere. The call rests on the fitted dose curve; in most records, active means well fitted curve in the direction sought with a large enough effect; inconclusive means small, poorly fitted or top-dose-only effect, or another doubt; inactive means no such curve, though single readings can be large; an effect the other way counts as inactive or inconclusive. Potency means the concentration at half of the fitted maximal effect.

SMILES	HepG2 tox	GLP1R inv ag	ATXN2 expr inh	GLP-1R agonist	TGFb SMAD3 inh	ATXN viability
Cn1c(-c2ccc(Cl)cc2)cnc1NCc1cc2c(cc1[N+](=O)[O-])OCO2	-4%	4µM*	-9%	-2%	-6%	u
COc1cc2c(cc1NC(=O)C(C)NCc1ccccc1)oc1ccccc12 (stereo not drawn)	2%	11µM*	9%	15%	19%	i
CCc1cccc(CC)c1N(COC)C(=O)Cn1c(C)nc2ccccc21	-51%	2.2µM*	x	x	u	x
COc1cc(C)c(Cl)cc1S(=O)(=O)NCCc1c(C)[nH]c2ccccc12	-34%	u	u	x	u	u
CO[C@H]1/C=C\O[C@@]2(C)Oc3c(C)c(O)c4c(O)c(c5c(nc6cc(C)ccn65)c4c3C2=O)NC(=O)C(C)=CC=C[C@H](C)[C@H](O)[C@@H](C)[C@@H](O)[C@@H](C)[C@H](OC(C)=O)[C@H]1C	x	x	-10%	x	x	x
[O-][n+]1c2ccccc2cc2ccccc21	-5%	-28%	u	5%	11µM*	i
CCOc1ccccc1NC(=O)c1ccc2c(Cl)c3c(nc2c1)CCC3	-11%	19%	31%	1%	-26%	i
COc1ccccc1N1CCN(C(=O)c2cc3c(C)nc4ccccc4c3o2)CC1	-20%	u	20µM*	-5%	u	u
CCc1ccc(Nc2nnc(SCC(=O)Nc3sccc3C(N)=O)s2)cc1	-2%	-1%	1%	0%	10µM*	u
COc1ccc(N2CCN(C(=O)Nc3cccc(C(F)(F)F)c3)CC2)cc1	-27%	10µM*	-31%	6%	-28%	i
O=C(/C=C/c1ccccc1Cl)c1ccc(O)cc1	-29%	u	13%	-4%	u	i
Cc1cccc(OCC(=O)Nc2ccc3c(c2)nc(CCN2CCC(C)CC2)n3C)c1	-6%	0%	-21%	23%	3%	u
Cc1coc2ccccc2c1=O	x	x	5%	x	x	i
CC(NC(=O)C1CC1)c1nnc2n1CCN(Cc1cccc(F)c1F)CC2 (stereo not drawn)	x	x	x	x	x	i
CN1CCN(c2ccc(NC(=O)CSc3nnnn3-c3ccccc3Cl)cc2)CC1	-16%	5µM*	-3%	-1%	-4%	i
CS(=O)(=O)N1CCN(c2ccccc2NC(=O)c2ccc([N+](=O)[O-])o2)CC1	-26%	73%	-37%	5%	u	u
COc1cccc(NC(=O)Nc2cccc(C(=O)O)c2)c1	3%	2µM*	u	-3%	-6%	i
COc1ccc(C2CC(=O)c3cc(-c4nc(-c5cccc([N+](=O)[O-])c5)cs4)c(=O)n(-c4ccccc4C)c3C2)cc1 (stereo not drawn)	8%	5%	1%	-2%	-7%	i
CCOC(=O)c1cccc(NC(=O)CCn2c(-c3ccc(F)cc3)cc(C(=O)OCC)c2C)c1	-25%	10µM*	x	x	-8%	x
CCN(c1ccccc1)S(=O)(=O)c1c(-c2ccc(C)cc2)csc1C(=O)OC	-24%	u	x	x	u	x
Cc1ccc2nc(Cl)c3cc(C(=O)NCCCN(C)Cc4ccccc4)sc3c2c1	13µM*	-11%	x	x	u	x
Cc1cc(-c2ccnc(-n3ncc(C(=O)NCc4cccnc4)c3C3CC3)n2)c(C)s1	x	x	x	x	x	i
CC(=O)N[C@@H](C)c1nc2ccccc2n1CCCN1CCN(c2nc(-c3ccc(C)cc3)cs2)CC1	-11%	-11%	u	-6%	8.9µM*	u
O=C(Nc1ccc(F)c(Cl)c1)C1Cc2c(-c3ccco3)ccnc2O1 (stereo not drawn)	-7%	-12%	u	24%	13µM*	i
Cc1cnnc2ccccc12	6%	x	x	x	-16%	x
SMILES	HepG2 tox	GLP1R inv ag	ATXN2 expr inh	GLP-1R agonist	TGFb SMAD3 inh	ATXN viability
COc1ccc(-c2ccc(C)cc2)cc1C1C2C=CCC(C)C2C(=O)N1Cc1ccccc1 (stereo not drawn)	0%	x	x	x	-10%	x
COc1ccccc1OCc1ccc(C(=O)N2N=C(C(F)F)CC2(O)C(F)F)o1 (stereo not drawn)	0%	u	14%	0%	8%	i
CCCC(=O)N(CCN(Cc1ccccc1)C(=O)CCC)Cc1ccccc1	0%	13µM*	6%	1%	-17%	i
CCCCc1c(-c2ccccc2OC)ncn1CCc1ccccc1OC	x	u	u	-3%	x	32µM*
COc1cc(NC(=O)NCCN2CCN(c3ccc(Cl)cc3)CC2)ccc1C	-35%	u	-19%	0%	14%	i
CC(=O)CC/C=C(\C)CC/C=C(/C)CC/C=C(\C)CCC=C(C)C	x	x	x	-1%	x	x
CC1(C)C2CC[C@]1(C)[C@@H](O)C2	x	x	x	9%	x	x
Cc1ccc(Cl)cc1NC(=O)C(C)n1nnc2sc3c(c2c1=O)CCCC3 (stereo not drawn)	5%	0%	-14%	x	3%	i
CSc1ccc(CN(C)C(=O)c2cccc(S(=O)(=O)N3CCN(Cc4ccccc4)CC3)c2)cc1	-9%	11µM*	-22%	7%	u	i
Cn1nc(-c2ccc(Cl)cc2)c2cc(C(=O)NCCCN3CCCC3)sc21	-15%	u	20µM*	1%	4%	18µM*
O=C(Cn1sc2ccccc2c1=O)Nc1ccc(Cl)cc1	-57%	-24%	-20%	1%	11µM*	u
Cc1ccc(Nc2nc(N)nc(CCl)n2)cc1	-23%	u	11µM*	17%	u	x
COc1ccc(NC(=O)CCS(=O)(=O)c2nc(-c3ccc4c(c3)OCO4)cc(C(F)(F)F)n2)cc1	11µM*	11%	x	x	u	x
Cc1ccc([C@@H]2CC=C(C(=O)O)[C@H](c3ccc(C(C)(C)C)cc3)N2S(=O)(=O)c2ccc(C)cc2)cc1	-86%	u	u	-4%	u	u
Cc1ccc(S(=O)(=O)Nc2c(C)cc([N+](=O)[O-])cc2C)cc1	-13%	-7%	-15%	1%	-24%	i

Compound activity (PubChem BioAssay)
